Experimental data reported in PubChem BioAssay AID720504 (National Center for Advancing Translational Sciences (NCATS), 2013).
The campaign covered roughly 360,000 compounds. About 10,000 (2.8%) were called active. Not shown: some 4% with an inconclusive outcome. The full list was thinned out, with actives kept by preference. Values without a mark were called inactive. Calls follow the shape of the dose curve; as a rule, active = well fitted inhibition curve with a large enough effect; inconclusive = small, poorly fitted or top-dose-only effect; inactive = flat fitted curve, though single readings scatter.

The compounds below were run against Serine/threonine-protein kinase PLK1 (Homo sapiens) (UniProt P53350) (assay: qHTS for Inhibitors of PLK1-PDB (polo-like kinase 1 - polo-box domain): Primary Screen). Conditions: Plk1 PBD binding of FITC phosphopeptide, fluorescence polarization.
Chain of Serine/threonine-protein kinase PLK1 (Homo sapiens) (P53350 whole entry, looked up, the tested form may be a part): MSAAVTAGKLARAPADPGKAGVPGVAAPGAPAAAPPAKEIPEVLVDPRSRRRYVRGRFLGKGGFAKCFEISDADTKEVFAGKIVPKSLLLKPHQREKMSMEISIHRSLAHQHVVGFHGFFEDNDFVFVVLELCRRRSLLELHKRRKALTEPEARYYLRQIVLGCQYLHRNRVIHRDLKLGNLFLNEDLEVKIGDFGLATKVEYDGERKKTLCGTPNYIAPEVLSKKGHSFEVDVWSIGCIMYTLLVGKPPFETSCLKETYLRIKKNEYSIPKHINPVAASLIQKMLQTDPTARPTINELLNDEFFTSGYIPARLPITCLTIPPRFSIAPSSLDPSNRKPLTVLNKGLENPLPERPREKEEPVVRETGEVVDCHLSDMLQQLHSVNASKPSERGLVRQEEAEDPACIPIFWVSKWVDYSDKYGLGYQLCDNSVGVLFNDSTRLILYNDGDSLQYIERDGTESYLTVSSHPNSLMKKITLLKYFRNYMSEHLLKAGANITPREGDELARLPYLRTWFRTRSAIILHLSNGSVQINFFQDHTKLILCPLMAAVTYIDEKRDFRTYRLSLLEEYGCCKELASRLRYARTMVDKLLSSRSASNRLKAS
% is scaled to controls: 0 for no effect and ±100 for the full control effect; potency is read from the fitted curve at half-maximal effect.
Also: nearly all actives have a fitted effect of over 65% in size.
For max response, negative = inhibition in this document: series mostly up to about 57 µM.

| SMILES | max response, negative = inhibition | Potency |
| --- | --- | --- |
| COc1ccc(CC(N)c2csc(NC(=O)Cc3ccccc3)n2)cc1 (stereo not drawn) | -4.52% | – |
| O=C1C(Cl)=C(Oc2ccccc2)C(=O)c2ccccc21 | – | 1.68 µM (active) |
| CC(C)[C@H](NC(=O)c1ccccc1F)C(=O)Nc1cccc(S(=O)(=O)N2CCOCC2)c1 | 2.03% | – |
| COc1ccc(C2CC(c3ccc([N+](=O)[O-])cc3)=NN2C(C)=O)cc1 (stereo not drawn) | -7.83% | – |
| COc1cccc(CNS(=O)(=O)c2ccc3c(c2)CC(C)N3C(=O)C2CCC2)c1 (stereo not drawn) | -3.29% | – |
| Cc1ccc2nc(N3C(=O)C(O)=C(C(=O)c4ccco4)C3c3cccc(O)c3)sc2c1 (stereo not drawn) | – | 18.9 µM (active) |
| O=C(C1CC(=O)N(c2ccc(F)cc2)C1)N1CCN(c2ccccc2)CC1 (stereo not drawn) | – | 18.9 µM (active) |
| O=C(c1cccc(F)c1)N1CCN(c2ccc([N+](=O)[O-])c(N3CCCCC3)c2)CC1 | -8.34% | – |
| COc1cccc(NC(=O)CN2CCN(CC(=O)Nc3ccccc3Cl)CC2)c1 | -1.84% | – |
| OC(c1ccc(Cl)cc1)c1ncc(-c2ccc(Cl)cc2)[nH]1 (stereo not drawn) | 5.29% | – |
| Cc1c(NC(=O)c2coc(=O)c(Br)c2)c(=O)n(-c2ccccc2)n1C | -12.4% | – |
| CCOC(=O)c1c(NC(=O)C2(C)Cc3ccccc3C(=O)O2)sc2c1CCCC2 (stereo not drawn) | – | 23.8 µM (active) |
| CCc1c(-c2ccc(F)cc2)ncn1Cc1cccc(-c2ccccc2)c1 | -16% | – |
| COc1ccc(C(c2nnnn2C2CCCC2)N2CCN(C/C=C/c3ccccc3)CC2)cc1 (stereo not drawn) | -9.92% | – |
| Cc1cc([N+](=O)[O-])c(N2CCC[C@@H]2C(=O)O)c([N+](=O)[O-])c1 | -4.11% | – |
| Cn1c(Cn2nnc3ccccc32)nnc1SCC(=O)c1ccccc1F | -9.05% | – |
| Cn1nnnc1NCc1ccc(Cl)c(Cl)c1 | -14% | – |
| COc1ccc(-c2c(C#N)cnc(C)c2C)c(O)c1OC | -12.9% | – |
| CCOc1ccc(Cn2c(SCCCCC#N)nc3c2c(=O)n(C)c(=O)n3C)cc1OCC | – | 18.9 µM (active) |
| COC(=O)c1cc(N2CCNCC2)nc2ccccc12 | – | 23.8 µM (active) |
| COc1cccc(-c2ccc3c(c2)N(Cc2ccccc2OC)C(=O)C(C)S3)c1 (stereo not drawn) | 0.113% | – |

| SMILES | max response, negative = inhibition | Potency |
| --- | --- | --- |
| Cc1cc(NC(=O)CSc2nc3cc(Cl)ccc3c(=O)n2Cc2ccco2)no1 | – | 21.2 µM (active) |
| CCOc1cc(/C=C2\C(=N)N3N=C(C)SC3=NC2=O)ccc1OCCOc1ccccc1 | -10.7% | – |
| CC(CCc1ccccc1)NC(=O)c1ccc(Br)o1 (stereo not drawn) | -7.05% | – |
| COC(=O)[C@@]1(Sc2ccc(C)cc2)CC(=O)N(c2cccc(SC)c2)[C@@H]1c1ccccc1 | -14.8% | – |
| CCCCc1ccc(S(=O)(=O)NC(=O)C2(C)CCN2C(=O)c2ccccc2)cc1 (stereo not drawn) | -13.3% | – |
| CCCCCc1c(-c2cccc(Br)c2)ncn1CCc1ccccc1OC | -9.6% | – |
| CC1(C(=O)NS(=O)(=O)c2cccc(F)c2)CCN1C(=O)Cc1ccc(Cl)cc1Cl (stereo not drawn) | 1.99% | – |
| CN(C)CCCn1c(=O)n(Cc2ccccc2)c(=O)c2c3c(sc21)CCCCC3 | -1.79% | – |
| CCOC(=O)N1CCN(C(=O)C[C@@H]2C[C@@]3(C(=O)OC)CCCCC=C3N(CCC3=CCCCC3)C2=O)CC1 | 4.13% | – |
| N#CCCC(C#N)(c1cccnc1)N1CCOCC1 (stereo not drawn) | -8.09% | – |
| CC(C)CN1C(=O)CN(S(C)(=O)=O)CC1(C)C(=O)NCc1ccccc1 (stereo not drawn) | 4.65% | – |
| Cc1ccc(-c2ccc(C3=CC(=O)CC(C)(C)C3=O)cc2)cc1 | -0.955% | – |
| Cc1ccc(CNC(=O)Cc2cn(C)c3ccccc23)cc1 | -3.92% | – |
| CN(CC(=O)Nc1ccc(F)cc1)C(=O)c1ccc(-c2ccc(Cl)cc2)o1 | -3.69% | – |
| N#CC1=C(N)N(c2ccccc2)C2=C(C(=O)CCC2)C1c1ccccc1 (stereo not drawn) | -0.426% | – |
| Cc1cc(C)n(-c2ccc(NC(=O)C3CCCCN3C(=O)c3cccs3)cc2)n1 (stereo not drawn) | -7.4% | – |
| O=C(NC(=S)Nc1ccc(NC(=O)c2cccs2)cc1)c1ccc([N+](=O)[O-])cc1 | -4.47% | – |
| S=c1[nH]nc(-c2cccs2)n1/N=C/c1cn(-c2ccccc2)nc1-c1ccc(Cl)cc1 | -14.4% | – |
| c1ccc(Cc2ccc(OCCn3ccnc3)cc2)cc1 | 4.09% | – |
| O=S(=O)(NC(=S)Nc1ccccc1)c1ccc(F)cc1 | – | 23.8 µM (active) |
| COc1ccc(C)cc1NC(=S)N1CCOCC1 | -2.89% | – |

| SMILES | max response, negative = inhibition | Potency |
| --- | --- | --- |
| O=C(Cc1ccc(-c2ccccc2)cc1)NC(c1ccccc1)c1ccccc1 | – | 21.2 µM (active) |
| COc1ccc(-c2ccc(C(=O)NC(C)C)c3occc23)c(C)c1 | -5.99% | – |
| COc1cc(/C=C2/C(=O)NN(c3ccc(F)cc3)C2=O)cc([N+](=O)[O-])c1O | -17.7% | – |
| CCC(C)Sc1nc2c(c(=O)[nH]c(=O)n2C)n1CC(O)COc1cccc2ccccc12 (stereo not drawn) | – | 18.9 µM (active) |
| CC1(C)OC(=O)C2=C(C[C@@H](C3CC3)O[C@H]2CCc2cccc(Cl)c2)O1 | 4.74% | – |
| CCOc1ccc(N(CC)S(=O)(=O)c2cccc3nsnc23)cc1 | -8.88% | – |
| CCOC(=O)c1cnc(SCC(=O)NCc2ccco2)nc1N | -1.79% | – |
| O=C1c2ccccc2-c2ccccc2NC1O (stereo not drawn) | -5.82% | – |
| O=C(/C=C/c1cc2c(cc1Br)OCO2)NCc1ccc(Cl)cc1 | -5.95% | – |
| CCC(C)CN1C(=O)CN(S(C)(=O)=O)CC1(C)C(=O)Nc1ccc2c(c1)OCCO2 (stereo not drawn) | -14.3% | – |
| CCCc1nc2ccccc2n1C(C)C(=O)NC(C)(C)C (stereo not drawn) | -5.55% | – |
| Cc1ccoc1C(=O)Nc1cccc(Oc2ccccc2)c1 | – | 29.9 µM (active) |
| Oc1cccc2ccc(/C=C/c3ccc(Br)s3)nc12 | -8.23% | – |
| CCCCNC(=O)c1nc(C2CCN(S(=O)(=O)c3ccc(F)c(F)c3)CC2)oc1-c1cccc(C(F)(F)F)c1 | -2.64% | – |
| CCCCn1nnnc1C(c1ccccc1)N1CCN(c2ccccc2OC)CC1 (stereo not drawn) | -14.9% | – |
| COc1ccc(NC(=O)CN(C)C(=O)c2cc(C)oc2C)cc1 | 1.78% | – |
| CCCNC(=O)c1cc(C2CCCN(C(=O)c3ccc4c(c3)CCO4)C2)on1 (stereo not drawn) | -6.48% | – |
| O=C(NCC(F)(F)F)c1ccc(S(=O)(=O)NCCc2ccc3c(c2)OCCO3)cc1 | -0.767% | – |
| Cc1ccc(S(=O)(=O)N2CCCCC2)cc1NC(=O)CCNC(=O)c1ccccc1Cl | -0.377% | – |
| COc1ccc(C(C)C)cc1-c1ccc2nncn2c1 | -3.26% | – |
| O=C(c1ncn2c1c(=O)[nH]c1ccccc12)N1CCc2ccccc2C1 | 6.5% | – |
